# Assay results reported in PubChem BioAssay AID720551 (National Center for Advancing Translational Sciences (NCATS), 2013).
# Hit rate of the full screen: of about 340,000 compounds, about 1,300 (0.38%) were called active. Shown is part of a subset that was picked to be rich in actives. Values without a mark were called inactive.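 Rule for the calls: active = maximum activity change below -70%; inconclusive = maximum activity change between -70% and -50%; inactive = maximum activity change above -50%.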
# Target: Voltage-gated inwardly rectifying potassium channel KCNH2 (Homo sapiens) (UniProt Q12809)
# Test: qHTS for Inhibitors of KCHN2 3.1: Wildtype qHTS
# Settings: U2OS, BacMam KCNH2, thallium flux FluxOr; at 1.84 µM; hits give low values
# Description: Many antipsychotic drugs that inhibit the neurotransmitter dopamine also bind to hERG1 channel which might help explain their antipsychotic activity but also produces cardiac side effects. The discovery of the novel KCNH2 3.1 isoform offers a potential new target for the development of antipsychotic drugs without cardiac side effects. This proposal will use a high throughput thallium flux assay developed for KCNH2 to screen compounds that modulate the activity of KCNH2 3.1. The wild type KCNH2 channel will also be screened in parallel to help define the selective modulators of this KCNH2 3.1 potassium channel. The resulting compounds will be validated in electrophysiology experiments. The availability of animal models will allow future testing in vivo for effects on memory and other aspects of animal physiology linked with psychosis. NIH Chemical Genomics Center [NCGC] NIH Molecular Libraries Probe Centers Network [MLPCN] MLPCN Grant: MH096539 Assay Submitter (PI): James Barrow, Johns Hopkins University, Lieber Institute for Brain Development
# U2OS cells were resuspended in cell media containing 10% fetal calf serum (FCS) at a concentration of 2 million cells / mL. The solution was treated with the Wild-type virus at 2.03 x 10^8 / mL and allowed to incubate at room temperature in the dark. After 4 hours of incubation, DMEM + 10% fetal bovine serum (FBS) was added to the cell solution. Three microliter was then dispensed into a 1536 tissue culture treated black assay plates which were incubated overnight at 37 C. Two microliter of loading buffer (HBSS + HEPES + Red40 dye quencher + FluxOr dye) was added and the assay plates were incubated for 45 min at room temperature in the dark. […] A stimulation buffer was added to the plate and the second kinetic read (2 min) was obtained. The rate constant was calculated from the kinetic reads and normalized to the positive and negative DMSO controls.
# % is set by controls: 0 for no effect and ±100 for the full control effect.
# Voltage-gated inwardly rectifying potassium channel KCNH2 (Homo sapiens), sequence (Q12809 whole entry, looked up): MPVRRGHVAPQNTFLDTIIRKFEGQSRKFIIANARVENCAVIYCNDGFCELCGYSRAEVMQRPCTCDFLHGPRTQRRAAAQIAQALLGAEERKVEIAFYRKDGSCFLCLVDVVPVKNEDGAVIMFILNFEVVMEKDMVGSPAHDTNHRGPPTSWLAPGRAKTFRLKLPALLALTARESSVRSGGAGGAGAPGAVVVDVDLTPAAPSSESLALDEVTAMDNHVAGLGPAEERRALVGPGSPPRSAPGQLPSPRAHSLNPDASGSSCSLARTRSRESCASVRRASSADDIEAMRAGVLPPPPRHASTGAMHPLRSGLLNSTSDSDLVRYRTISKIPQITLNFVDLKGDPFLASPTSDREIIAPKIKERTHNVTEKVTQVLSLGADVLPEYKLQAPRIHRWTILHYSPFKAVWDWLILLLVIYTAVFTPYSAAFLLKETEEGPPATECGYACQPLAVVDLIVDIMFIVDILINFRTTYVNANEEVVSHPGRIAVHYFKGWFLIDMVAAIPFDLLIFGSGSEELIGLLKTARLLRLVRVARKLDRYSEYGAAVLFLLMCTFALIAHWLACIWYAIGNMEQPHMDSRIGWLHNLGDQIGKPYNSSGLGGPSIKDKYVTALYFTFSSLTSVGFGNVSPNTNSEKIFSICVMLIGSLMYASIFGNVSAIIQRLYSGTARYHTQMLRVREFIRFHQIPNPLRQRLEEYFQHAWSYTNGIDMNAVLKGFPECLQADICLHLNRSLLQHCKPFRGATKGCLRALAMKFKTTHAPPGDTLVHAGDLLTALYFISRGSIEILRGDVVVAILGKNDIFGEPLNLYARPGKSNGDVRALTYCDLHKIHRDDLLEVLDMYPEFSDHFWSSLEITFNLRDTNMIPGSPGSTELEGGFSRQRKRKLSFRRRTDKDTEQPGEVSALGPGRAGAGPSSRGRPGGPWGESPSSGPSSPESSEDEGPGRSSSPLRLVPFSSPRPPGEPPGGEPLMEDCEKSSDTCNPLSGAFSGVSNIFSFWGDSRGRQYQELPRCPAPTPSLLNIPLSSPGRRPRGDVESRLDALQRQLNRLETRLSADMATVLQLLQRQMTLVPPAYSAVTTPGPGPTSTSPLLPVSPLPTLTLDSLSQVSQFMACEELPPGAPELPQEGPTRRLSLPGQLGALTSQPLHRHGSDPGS
row,SMILES,activity change
1,O=Cc1cn(Cc2ccc(F)cc2Cl)c2ccccc12,0.945%
2,CCOC(=O)C1(CCc2ccccc2)CCN(Cc2ccco2)CC1,-42.5%
3,NCCc1ccc(S(=O)(=O)F)cc1,-7.95%
4,CC(Cc1ccccc1)NCCC(c1ccccc1)c1ccccc1 (stereo not given),-106% (active)
5,CCOC(=O)C1(Cc2ccc(Cl)cc2)CCN(C(C)CCn2cccn2)CC1 (stereo not given),-90.9% (active)
6,NCC(O)c1ccc(O)cc1 (stereo not given),2.77%
7,CC(=NCC1CCCO1)c1c(O)n(-c2ccccc2)c(=O)[nH]c1=O (stereo not given),-12.8%
8,CC1(C)Cc2c(C#N)c(N3CCNCC3)nc(-c3ccco3)c2CS1,-1.97%
9,O=C1NC(=O)C(CCOc2ccccc2)(CCc2ccccc2)C(=O)N1,-6.81%
10,CNC(=O)O/N=C(\N)Cc1csc2ccc(Cl)cc12,-2.66%
